Laboratory results: PubChem BioAssay AID624267 (The Scripps Research Institute Molecular Screening Center, 2012)
Among all 360,000 compounds or so, about 1,400 (0.39%) were called active. Only a selection was taken, and actives are over-represented in it overall. Values without a mark were called inactive. Rule as the data show it: active = inhibition above about 21%; inactive = the rest.

Each molecule was assayed against Receptor-interacting serine/threonine-protein kinase 2 (Homo sapiens) (UniProt O43353) (assay: NOD2-RIPK2 binding disruptors in cells, primary screen, fluorescence, CHO cells, BLA complementation (AID 624267;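 also: 0% = vehicle only and 100% = reference blocker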)). Details: CHO BLA complementation NOD2-RIPK2, CCF4 ratio; at 4.98 µM; stronger effect = higher value.
Sequence of Receptor-interacting serine/threonine-protein kinase 2 (Homo sapiens) (O43353 whole entry, looked up): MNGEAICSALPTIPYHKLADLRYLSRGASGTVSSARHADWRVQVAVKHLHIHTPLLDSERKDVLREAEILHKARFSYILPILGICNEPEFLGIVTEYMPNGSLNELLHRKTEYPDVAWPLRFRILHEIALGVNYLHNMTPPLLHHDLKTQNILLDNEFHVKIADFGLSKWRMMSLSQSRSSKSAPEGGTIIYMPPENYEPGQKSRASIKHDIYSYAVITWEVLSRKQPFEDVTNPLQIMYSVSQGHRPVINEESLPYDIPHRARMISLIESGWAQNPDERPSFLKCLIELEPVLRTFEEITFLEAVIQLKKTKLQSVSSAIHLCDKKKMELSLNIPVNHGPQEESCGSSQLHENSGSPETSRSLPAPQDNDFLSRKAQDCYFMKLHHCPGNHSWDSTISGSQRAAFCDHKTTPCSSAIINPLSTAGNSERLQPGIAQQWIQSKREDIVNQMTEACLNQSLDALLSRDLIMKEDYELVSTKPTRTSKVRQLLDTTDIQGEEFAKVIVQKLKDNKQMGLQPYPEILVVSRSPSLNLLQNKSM
Work on CCc1ccc(OC2(C)CCN(CCOc3ccc(C)cc3)C2)cc1 (configuration not stated) yielded an inhibition of 0.79%.
With COc1ccc(OC)c(N=Cc2c(O)[nH]c3ccccc23)c1 the inhibition was 68.3% (active).
With Cc1ncoc1C(=O)N1CCCC(C(=O)c2ccc3c4c(cccc24)CC3)C1 (configuration not stated) the inhibition was 1.4%.
Work on O=C(CCCN1C(=O)CSc2ncccc21)N1CCN(c2cccc(C(F)(F)F)c2)CC1 yielded an inhibition of 3.16%.
COc1ccc(C[C@H]2CN3C(=NC[C@H]3C)N2CCNC(=O)CCC2CCCCC2)cc1 was tested, and the inhibition was -3.4%.
With Cc1ccc(C(=O)Nc2c(-c3ccccc3)[nH][nH]c2=O)cc1 the inhibition was -2.83%.
CN(C)CCCNC(=S)N1CCC(c2nc3ccccc3[nH]2)CC1 showed an inhibition of -7.82%.
For CCO[C@@H]1OC(C(N)=O)=C[C@H](c2ccc(Br)cc2)[C@H]1CCCO, the inhibition was -17.7%.
CC(C)=CCC/C(C)=C/C(=O)O gave an inhibition of 3.56%.
For Cn1nnnc1SCC(=O)NNC(=O)c1ccc(Br)cc1, the inhibition was -2.01%.
Molecule O=C1N(c2ccc(Cl)cc2)C(c2ccc(Cl)cc2)N2CCCN12 (configuration not stated) has an inhibition of 8.61%.
With Brc1ccc(C2=CC(c3ccco3)n3ncnc3N2)cc1 (configuration not stated) the inhibition was 24.6% (active).
With O=C(c1cccc(-n2cccc2)c1)N1CCN(S(=O)(=O)c2ccc(F)cc2)CC1 the inhibition was -0.82%.
In the case of CCOc1ccccc1NC(=O)CCS(=O)(=O)c1cccc2nsnc12, the inhibition was 5.35%.
COc1ccc2c(c1OC)C(=O)OC2Nc1nc(-c2ccccc2)cs1 (configuration not stated) was tested, and the inhibition was 21.7% (active).
In the case of O=C(OCc1nnc(-c2ccccc2)o1)c1ccc2c(c1)C(=O)N(CCc1ccccc1)C2=O, the inhibition was 9.8%.
For Cc1ccccc1CNC(=O)CCC(=O)N1Cc2ccccc2Oc2ncccc21, the inhibition was -3.11%.
CN(CCC(=O)Nc1cc(S(=O)(=O)N(C)C)ccc1Cl)CC(=O)Nc1ccc(F)cc1 showed an inhibition of -1.55%.
COc1cccc(CNC(=O)COC(=O)CN2C(=O)NC3(CCCCC3C)C2=O)c1 (configuration not stated) showed an inhibition of -6.08%.
COc1ccc(-c2nc3cnccn3c2NC(C)(C)CC(C)(C)C)cc1O gave an inhibition of 7.55%.
O=C(CCC(=O)N1CCCC1)Nc1ccc([N+](=O)[O-])cc1 gave an inhibition of -7.75%.
In the case of COc1ccc(-c2cnc(SCCNC(=O)c3ccc4c(c3)OCO4)[nH]2)cc1, the inhibition was -2.11%.
For COc1cc(S(=O)(=O)Nc2ncn[nH]2)ccc1Cl, the inhibition was 3.73%.
CC(Oc1ccccc1)C(=O)Nc1oc(-c2ccco2)c(-c2ccco2)c1C#N (configuration not stated) was tested, and the inhibition was -14.4%.
Work on O=[N+]([O-])c1ccc(COc2ccccc2CN2CCOCC2)cc1 yielded an inhibition of -0.03%.
With Cc1nn(C)cc1N1C(=O)c2cccc3c(N)ccc(c23)C1=O the inhibition was 24.3% (active).
CCOc1ccc(NC(=O)C/C(C)=N/NC(=O)Cc2cccs2)cc1 gave an inhibition of -21.5%.
Work on CC1(C)NC(=O)N(CC(=O)Nc2ccc(-c3ccccc3)cc2)C1=O yielded an inhibition of 4.81%.
Work on Cc1cccc(C)c1NC(=O)CCS(=O)(=O)c1cccc2nsnc12 yielded an inhibition of 7.27%.
With CCOC(=O)C1=C(C)Nc2sc(C(=O)c3ccc(Br)cc3)c(N)c2C1c1ccc(C(=O)OC)cc1 (configuration not stated) the inhibition was 27% (active).
For O=C(O)CCC(=O)Nc1ccc(N2CCOCC2)cc1, the inhibition was -4.21%.
COc1ccc(C(C(=O)NC(C)(C)C)N(C(=O)Cn2nnc3ccccc32)c2ccc(C(C)=O)cc2)cc1O (configuration not stated) showed an inhibition of 1.81%.
